# High-throughput results (PubChem)
# This is a sample that favours compounds with a hit; in the whole collection about 6.6% have one here.
# Mtb FBA inh: Mtb fructose-bisphosphate aldolase inhibition | P9WQA3 | purified M. tuberculosis FBA, fluorescence read-out | inhibition, % at 1 µM | hit rate 2.3% among 360,000 | AID 588726;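 further: 0% = vehicle and 100% = reference inhibitor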
# Bead autofluor: counter-screen for toxin protease inhibitors: compound fluorescence; compound autofluorescence counterscreen, microsphere flow cytometry; hits give high values; fluorescence intensity (no concentration beside the values); hit rate 3.1% among 360,000; in the data active means fluorescence intensity above about 16000; inconclusive means no clear call, values can overlap the other calls
# BoNT-A LC inh2: inhibitors of Botulinum neurotoxin A light chain protease. multiplex microsphere protease substrate cleavage, flow cytometry. hit rate 0.17% among 360,000. inhibition, % at 10 µM; in the data active means inhibition above about 30%; inconclusive means no clear call, values can overlap the other calls; further: plate controls were buffer without enzyme for full effect and enzyme alone for no effect
# BoNT-F LC inh: BoNT F light chain protease inhibition; Multiplex microsphere protease cleavage assay, flow cytometry; inhibition, % at 10 µM; hit rate 0.22% among 360,000; AID 588497; in the data active means inhibition above about 35%, passing the limit was not always enough; inconclusive means no clear call, values can overlap the other calls; further: plate controls were buffer without enzyme for full effect and enzyme alone for no effect
# GDH-TPI counter-1: counter-screen for M. tuberculosis FBA inhibitors: GDH-TPI coupled enzymes. GDH-TPI coupled enzyme counterscreen, NADH absorbance. inhibition, % at 4.8 µM. hit rate 1.2% among 360,000. AID 588335; in the data active means inhibition above about 30%;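 further: 0% = DMSO wells and 100% = wells lacking the enzyme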
# Anthrax LF inh2: inhibitors of Bacillus anthracis lethal factor protease | P15917 | multiplex microsphere protease cleavage assay, LF | inhibition, % at 10 µM | hit rate 0.12% among 360,000; in the data active means inhibition above about 30%; inconclusive means no clear call, values can overlap the other calls; further: plate controls were buffer without enzyme for full effect and enzyme alone for no effect
# Target sequence (P15917 whole entry, looked up): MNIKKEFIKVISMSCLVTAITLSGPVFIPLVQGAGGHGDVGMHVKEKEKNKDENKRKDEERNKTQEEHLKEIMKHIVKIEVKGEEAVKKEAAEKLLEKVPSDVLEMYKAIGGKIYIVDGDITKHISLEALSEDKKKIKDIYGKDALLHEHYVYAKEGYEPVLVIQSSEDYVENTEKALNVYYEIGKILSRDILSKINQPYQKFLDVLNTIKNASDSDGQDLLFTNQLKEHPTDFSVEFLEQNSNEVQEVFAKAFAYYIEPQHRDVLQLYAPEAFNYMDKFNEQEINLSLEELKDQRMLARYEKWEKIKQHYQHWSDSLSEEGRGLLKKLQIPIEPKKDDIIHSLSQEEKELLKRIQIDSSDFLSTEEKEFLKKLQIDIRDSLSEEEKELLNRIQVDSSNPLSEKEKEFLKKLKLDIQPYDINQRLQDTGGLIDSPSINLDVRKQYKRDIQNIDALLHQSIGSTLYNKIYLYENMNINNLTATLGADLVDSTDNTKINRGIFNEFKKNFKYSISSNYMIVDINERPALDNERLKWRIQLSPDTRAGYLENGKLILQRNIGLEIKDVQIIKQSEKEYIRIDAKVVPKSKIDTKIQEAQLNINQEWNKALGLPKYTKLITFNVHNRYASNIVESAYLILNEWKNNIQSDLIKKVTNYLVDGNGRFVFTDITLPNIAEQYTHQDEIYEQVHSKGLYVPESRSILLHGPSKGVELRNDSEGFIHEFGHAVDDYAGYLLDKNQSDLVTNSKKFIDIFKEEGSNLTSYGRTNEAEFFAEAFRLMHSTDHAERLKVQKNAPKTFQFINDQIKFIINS
# Mtb FBA confirm: confirmation of M. tuberculosis fructose-bisphosphate aldolase inhibitors | AID 651616 | purified M. tuberculosis FBA, fluorescence read-out | inhibition, % at 1 µM | hit rate 78% among 5,600 | shares compounds with Mtb FBA inh;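 further: 0% = vehicle wells and 100% = reference inhibitor wells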
# GDH-TPI counter-2: inhibits GDH-TPI coupling enzymes, flagging Mtb FBA hits; hit rate 81% among 5,600; shares compounds with Mtb FBA inh; GDH-TPI coupled enzyme counterscreen, fluorescence; inhibition, % at 1 µM; in the data active means inhibition above about 10%
# Active calls of the source: *; ? = inconclusive; / = no result shown; + = active, no number. Unless noted, no stated cut-off is given here; in the data, active means inhibition above about 27%; inactive means the rest.
SMILES,Mtb FBA inh,Bead autofluor,BoNT-A LC inh2,BoNT-F LC inh,GDH-TPI counter-1,Anthrax LF inh2,Mtb FBA confirm,GDH-TPI counter-2
CCC(C)NC(=O)CCC(=O)Nc1ccc2nc(N3CCOCC3)cc(C)c2c1 (centres undefined),77*,2804,1,6,22,-2,3,-3
CC(C)C(NS(=O)(=O)c1cccs1)C(=O)N1CCC(C(N)=O)CC1 (centres undefined),5,6218,1,5,6,-2,/,/
CNc1c([N+](=O)[O-])cnn1-c1ccc(Cl)cc1,1,9793,0,-1,12,-12,/,/
Cc1ccc(NC(=O)c2ccc(CSc3ccccn3)cc2)c(O)c1,1,5454,0,1,-6,-2,/,/
COc1ccc(CNC(=O)C2CCCN(Cc3nc(-c4cccc(C)c4)oc3C)C2)cc1 (centres undefined),13,2740,0,2,1,-1,/,/
CCOc1ccc(NC(=O)CCn2c(=O)[nH]c3ccsc3c2=O)cc1,2,4376,-1,4,0,1,/,/
COc1ccccc1C(=O)CSc1ccccn1,2,4330,2,13,-7,8,/,/
CC(=O)Nc1sc(C)c(C)c1C(=O)OCC(=O)N(C)c1c(N)n(Cc2ccccc2)c(=O)[nH]c1=O,-1,?,2,-5,2,-2,/,/
CCN(CC)CCOc1ccccc1OC,0,5467,1,5,7,-2,/,/
COC(=O)C1(C)Nc2ccccc2C(=O)N1c1ccccc1C (centres undefined),52*,4519,1,-2,16,8,102*,71*
O=C1c2ccccc2NC(c2ccccn2)N1c1ccccc1F (centres undefined),62*,10231,1,-3,3,4,+,199*
O=C(Nc1nc2nc(-c3ccccc3)cc(-c3ccccc3)n2n1)c1ccco1,43*,2360,1,-8,28,-1,132*,98*
CC(C)C(=O)Nc1ccc2c(c1)C(=O)NC2=O,46*,5552,1,2,4,-3,15,13*
COc1ccc(CNC(=O)C23CC4CC(CC(Br)(C4)C2)C3)cc1,54*,5627,0,0,5,-4,71*,40*
Cc1cc(F)ccc1-c1cc(C(=O)NCc2cccs2)[nH]n1,0,3726,0,5,8,-1,/,/
Cc1ccc(-c2nnc(N)s2)cc1,4,2326,0,7,2,1,/,/
Cc1coc2c1c(C)cc1oc(=O)c(CC(=O)NCC(=O)O)c(C)c12,101*,2994,1,9,19,7,141*,94*
CCC(=O)Oc1ccc2oc(=O)cc(C)c2c1,1,8499,1,5,-1,3,/,/
CC1(C(=O)NCc2cccs2)Cc2c(-c3ccc4c(c3)OCO4)ccnc2O1 (centres undefined),61*,3800,0,-5,-1,-10,53*,32*
O=C(NCCCCNC(=O)c1ccc(Br)cc1)c1ccc(Br)cc1,9,3701,2,10,7,24,/,/
CCCCNC(=O)C1(C)CCN1C(=O)c1csnn1 (centres undefined),1,2993,0,4,14,2,/,/
Brc1ccc(Oc2ncc(CN3CCN(c4ccccc4)CC3)s2)cc1,0,3410,0,14,9,-3,/,/
Cc1c(OCC(=O)NCCCN2CCCC2=O)ccc2c3c(c(=O)oc12)CCCC3,29*,4486,0,-8,21,3,+,+
O=C(Nc1ccc(S(=O)(=O)Nc2cnc3ccccc3n2)cc1)c1ccc(Cl)c([N+](=O)[O-])c1,1,3762,5,?,11,-1,/,/
CCOc1ccc(-c2nc(C#N)c(N3CCN(CC)CC3)o2)cc1,59*,19650*,?,0,28,-2,44*,49*
SMILES,Mtb FBA inh,Bead autofluor,BoNT-A LC inh2,BoNT-F LC inh,GDH-TPI counter-1,Anthrax LF inh2,Mtb FBA confirm,GDH-TPI counter-2
COc1ccc2c(c1)c(=O)oc1c(C)c(OC(C)C(=O)NCC3CCC(C(=O)O)CC3)ccc12 (centres undefined),35*,5736,0,1,9,-10,92*,81*
CCOc1c2ccc(C(=O)NCCCCc3ccccc3)cc2nn1CC,48*,3252,0,-7,11,-1,5,-1
CCOC(=O)Cc1csc(/N=C/c2c(O)n(-c3ccccc3C(F)(F)F)c(=O)c3ccccc23)n1,105*,1940,1,2,18,2,86*,58*
CSc1ccccc1C(=O)NC1CCCC1,2,15581,2,1,12,2,/,/
CCOC(=O)c1nc(-c2ccccc2)oc1N1CCOCC1,97*,2396,0,0,4,-1,120*,95*
Cn1c(=O)c2cc(NC(=S)NC3CC3)ccc2n1Cc1ccc(F)cc1,14,3256,1,4,10,-5,/,/
CC(=O)Nc1ccc(S(=O)(=O)Nc2nc3cc4c(cc3nc2Cl)OCCO4)cc1,62*,3264,1,1,24,2,76*,71*
COc1ccc(-c2ccc3c(c2)S(=O)(=O)c2cccc(C(=O)NCCOc4ccccc4)c2C3=O)cc1OC,52*,3819,1,4,11,3,39*,29*
Cc1ccc(NC(=O)c2ccc3c(c2)C(=O)N(CC2CCCO2)C3=O)cc1C (centres undefined),-2,2763,0,-4,6,-5,/,/
O=C(O)c1ccccc1-c1ccccc1C(=O)NCc1ccco1,-1,6847,-1,-8,8,-11,/,/
CCCCCOc1ccc(NC(=O)C(=O)NCCCn2ccnc2)cc1,-2,3721,1,5,-3,0,/,/
CCOC(=O)c1c(-c2ccccc2)oc2ccc(OC(C)=O)cc12,43*,4537,2,-8,10,-1,2,-4
CC(C)(C)NC(=O)CN(C(=O)CS(=O)CC(=O)Nc1ccc(F)cc1)c1ccccc1F (centres undefined),0,4501,1,-1,-1,-4,/,/
Cc1cccc(C(=O)Nc2ccc3c(c2)C(=O)NC3=O)c1,45*,5666,0,-6,17,-5,0,2
CC1=CC2=NC(=O)CC(C)(C(=O)N(CC(=O)NC3CCCC3)c3cc(C)cc(C)c3)N2C=C1 (centres undefined),57*,3945,0,-4,0,0,+,+
CCn1c(-c2cccs2)nc2ccccc21,58*,3300,0,-3,2,0,123*,108*
Nc1ccccc1C(=O)NCc1ccco1,52*,3849,-3,9,1,-3,83*,59*
